Screening results as filed in PubChem BioAssay.
The list is not random: actives were taken first. Their share in the collection is about 7.1%.
ATXN2 expr inh – inhibitors of ATXN2 expression | HEK-293 ATXN2-luciferase reporter, luminescence, 24 h | Potency, µM (top dose mostly 57 µM), inactives show at the highest dose activity change, negative = inhibition, hits mostly inhibitors | hit rate 0.72% among 360,000; also: potency is read from the fitted curve at half-maximal effect; % is scaled to controls: 0 for no effect and ±100 for the full control effect; nearly all actives have a fitted effect of over 55% in size
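ATXN2-luciferase reporter cells (luciferase flanked by upstream and downstream ATXN2 gene portions) were treated 24 h at 37 °C with compounds at up to 57 uM. SteadyGlo luminescence gave expression; GF-AFC fluorescence gave viability.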
SW480 rereplic – DNA re-replication induction in SW480 cells | Potency, µM (highest dose often 46.1 µM), inactives show at the top dose re-replication activation, hits mostly activators | SW480 DNA re-replication, Hoechst DNA content imaging, 48 h | hit rate 1.8% among 340,000 | AID 624297; also: potency is read from the fitted curve at half-maximal effect; % of control where 0% means no effect; nearly all actives have a fitted effect of over 55% in size
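Cells (250 per well) received 23 nL compound or DMSO by pin tool and were kept 48 hr at 37 C, 5% CO2. Nuclei were then stained with Hoechst for 40 min and scanned for DNA content.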
IL1B secr inh – blocks inflammasome-driven IL-1 beta release | THP-1 LPS/ATP IL-1B secretion, AlphaLISA, 16 h; stronger effect = lower value | hit rate 4.7% among 360,000 | activity change, % at 57.5 µM; in the data active = activity change below about -50%; inconclusive = mostly about -30% to -49%; also: % is scaled to controls: 0 for no effect and ±100 for the full control effect
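THP-1 cells pretreated 1 hr with compounds (up to 57.5 uM final), then stimulated with LPS (250 ng/mL final) plus ATP (1.25 mM final); secreted IL-1B measured by AlphaLISA after 16 hr, decreased signal indicating inhibition.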
S2 tox – reduces viability in counter-screen for ATXN expression inhibitors. S2 cells (HEK-293 line with an ATXN2-luciferase reporter) viability, CellTiter-Fluor protease fluorescence, 24 h. Potency, µM (highest dose often 56.7 µM), actives largely listed as cytotoxic. hit rate 0.49% among 400,000; also: potency is read from the fitted curve at half-maximal effect; nearly all actives have a fitted effect of over 40% in size
PINK1 modulator – modulators of PINK1 expression; Potency, µM (series often up to 76.6 µM), for inactives: top-dose activation (PINK1 increase), actives largely listed as activators; PINK1 immunofluorescence, high-content cytometry, 24 h; hit rate 0.2% among 410,000; active = well fitted activation curve with a large enough effect; inconclusive = small, poorly fitted or top-dose-only effect; cell line not stated here; also: potency is read from the fitted curve at half-maximal effect; % of control where 0% means no effect; nearly all actives have a fitted effect of over 65% in size
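Stable cell line, 250 cells/well, 12 h attachment; compounds pinned at 5 concentrations, 24 h; CCCP control. Fixed with nuclear dye, primary antibodies 12 h at 10 degrees C, secondary plus cell stain; laser-scanning cytometer read.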
MCF10A rereplic – induces DNA re-replication in MCF 10a normal breast cells | MCF 10A DNA re-replication, Hoechst nuclear intensity, 48 h | Potency, µM (series often up to 46.1 µM), for inactives: at the highest dose activity, positive = re-replication, hits mostly activators | hit rate 2.9% among 350,000; also: potency is read from the fitted curve at half-maximal effect; % of control where 0% means no effect; nearly all actives have a fitted effect of over 50% in size
* hit, by the source's call; i = inactive; ? = inconclusive; nt = not tested or not shown; [ ] = another dose, or the depositor's remark. Unless noted, calls follow the shape of the dose curve; as a rule, active = well fitted curve in the direction sought with a large enough effect; inconclusive = small, poorly fitted or top-dose-only effect, or another doubt; inactive = no such curve, though single readings can be large; an effect the other way counts as inactive or inconclusive.

SMILES | ATXN2 expr inh | SW480 rereplic | IL1B secr inh | S2 tox | PINK1 modulator | MCF10A rereplic
COc1ccc(C2=CC(=O)N(Nc3ccccc3)C2=O)cc1 | -27% | 4.1µM* | -55* | i | 9% | ?
COc1cc(/C=C(\C#N)C(=O)N2CCOCC2)cc(Br)c1O | nt | -115% | 18 | ? | 1% | 0%
O=C(Cn1ncc(Cl)c(Cl)c1=O)Nc1ccc2c(c1)OCO2 | ? | -2% | -99* | nt | 4% | 0.73µM*
COC(=O)c1c(SCC(=O)Nc2cc(F)ccc2F)[nH]c2ccc(C)cc2c1=O | -9% | nt | nt | i | ? | nt
O=C(CN1C(=O)c2cccc3cccc1c23)N1CCN(c2cccc(Cl)c2)CC1 | -13% | 3% | 17 | i | ? | -3%
CCOC(=O)c1ccccc1NC(=O)N1CCN2CCCCC2C1 (configuration not stated) | nt | nt | nt | nt | -2% | nt
Cc1ccc2nc(Cl)c(/C=N/Nc3nc(C)cc(C)n3)c(=O)n2c1 | 5% | ? | -97* | i | 2% | ?
CC[C@]12c3[nH]c4ccc(Cl)cc4c3CCN1C(=O)[C@@H](CC(=O)NCc1cccc(C(F)(F)F)c1)C[C@@H]2C(=O)N1CCN(C(=O)c2ccco2)CC1 | ? | 0% | -13 | 28µM* | 13% | ?
Cn1nnnc1Sc1ncnc2scc(-c3ccc([N+](=O)[O-])cc3)c12 | 7.1µM* | 21% | nt | 16µM* | 0% | 2.6µM*
Cc1ccc(SCC2(O)CCN(S(=O)(=O)c3ccc(Cl)cc3)CC2)cc1 | -22% | 7% | -18 | i | 1% | ?
O=C(NCCC1CCCCN1S(=O)(=O)c1ccc(F)cc1)C(=O)NCc1cccnc1 (configuration not stated) | -4% | -3% | -10 | i | -1% | 9%
COc1ccccc1-c1cc(C(F)(F)F)nc(S(=O)(=O)CCCC(=O)Nc2cccnc2Cl)n1 | ? | ? | -110* | ? | -2% | ?
COc1ccc(C(=O)/C=C/c2cc(OC)c(O)c(OC)c2)c(F)c1 | ? | 27% | -100* | ? | -2% | ?
CC(=O)n1cc(CO)c2ccccc21 | -7% | 25% | 30 | i | 0% | -7%
CCOc1ccc(-c2nnc(SCC(=O)Nc3ccc4c(c3)c3ccccc3n4CC)n2N)cc1 | 32µM* | ? | -16 | nt | -4% | 10µM*
CC1=NOC(=O)/C1=C\c1ccc(-c2cccc(Cl)c2)o1 | ? | ? | -100* | ? | -3% | 16µM*
C#CCOCCOCCOCCNc1nc(N2CCN(C(=O)CCCCCCCCCCNC(=O)Cn3cc(C[C@@H](C)O)nn3)CC2)nc(N2CCN(C(=O)CCCCCCCCCCNC(=O)[C@H](CCCCN)n3cc(C[C@@H](C)CC)nn3)CC2)n1 | 25µM* | 0% | -77* | 20µM* | -1% | ?
COc1ccccc1N1CCN(c2nc(CNC(=O)c3sc(C)nc3C)nc3ccccc23)CC1 | nt | nt | nt | ? | 1% | nt
Cc1c(C(=O)Nc2ccc(-c3nnc4n3CCCCC4)cc2)oc2ccc(Br)cc12 | -23% | -15% | -65* | i | 1% | 5%
C/C(=N\NC(=O)Cc1cccn1C)c1ccc2ccccc2c1 | 13% | 2% | -61* | i | 0% | 17%
Cc1ccc(N2CCN(C(=O)c3cc(-c4ccc(F)cc4)[nH]c3C)CC2C)cc1 (configuration not stated) | 2% | 5% | -59* | i | ? | 16%
CC(C)c1cc(C(=O)Nc2sc3c(c2C#N)CCC3)no1 | 53% | ? | 5 | ? | ? | 15µM*
COC(=O)[C@@]12C[C@@H](CC(=O)NCCC(C)C)C(=O)N(Cc3ccc4c(c3)OCO4)C1=CCC(C)(C)C2 | nt | nt | -55* | nt | nt | nt
CC(C)OCCCn1c(SCc2ccccc2Cl)nc2c(sc3ccccc32)c1=O | 11% | nt | nt | i | 1% | nt
C/C(=N\NC(N)=O)c1cccc(Cl)c1 | -9% | 17% | -7 | i | -2% | 3%
SMILES | ATXN2 expr inh | SW480 rereplic | IL1B secr inh | S2 tox | PINK1 modulator | MCF10A rereplic
CCOc1ccc(-c2noc(CCC(=O)O)n2)cc1 | ? | 4.1µM* | 18 | i | 1% | ?
O=C(Cc1ccc(S(=O)(=O)N2CCOCC2)s1)Nc1cc(C(F)(F)F)cc(C(F)(F)F)c1 | ? | ? | -60* | ? | ? | 21µM*
CCC1C(=O)NCCN1Cc1ccc2c(c1)CN(Cc1ccc(F)c(OC)c1)CCO2 (configuration not stated) | nt | nt | nt | i | -1% | nt
COc1ccc2c(c1)OC(C)CN(CCC(=O)NCC1OCCc3ccccc31)C2 (configuration not stated) | nt | nt | nt | i | 1% | nt
CCOC(=O)C1CCCN(C(=O)c2cc3c(-c4cccc(OC)c4)nn(C)c3s2)C1 (configuration not stated) | -29% | ? | -8 | i | 4% | 6.5µM*
O=C(Nc1ccccc1)N1CCc2c([nH]c3ccccc23)C1C(F)(F)F (configuration not stated) | -12% | ? | -93* | i | 2% | ?
COc1cccc(CNC(=O)c2ccc(-n3c(C)cc4c3CCCC4)cc2)c1 | ? | nt | nt | i | 1% | nt
Cc1ccc(N2CCN(C(=O)C3CCCN(c4ncnc5c4nc4n5CCCCC4)C3)CC2)c(C)c1 (configuration not stated) | nt | -21% | 2 | i | 3% | 18%
C=CCc1ccccc1OCCNCc1ccccc1 | -27% | 3% | -91* | i | 13% | 11%
CCOC(=O)C1(Cc2cccc(OC)c2)CCN(Cc2cccc(OCC)c2O)CC1 | -29% | 11% | -90* | i | 6% | 3%
C[C@@H](C(=O)NCc1ccccc1)[C@@H]1C[C@@]1(C)[C@@H](NC(=O)OCc1ccccc1)c1ccccc1 | -16% | 11% | -57* | i | 1% | 23%
O=C1C=C(c2ccc(CO)cc2)C[C@@H](c2ccc3c(c2)OCO3)C1 | 4% | -21% | ? | i | 1% | 0.58µM*
CCOC(=O)C1(CC2CC2)CCN(Cc2cc(Cl)c(O)c(OC)c2)CC1 | ? | -4% | 13 | i | -1% | -6%[9.22 µM]
CCCCn1cc(S(=O)(=O)c2ccc(C)c(C)c2)c(=O)c2cc(F)c(N(CC)CC)cc21 | nt | nt | nt | nt | -1% | nt
Cc1ccc(N(C)C(=O)Cn2cc(S(=O)(=O)N3CCCC3)c(S(=O)(=O)N3CCCC3)c2)cc1 | 6% | nt | nt | i | 1% | nt
FC(F)(F)c1ccc(NC(=S)NCc2ccccc2)cc1 | -24% | 9% | -62* | i | ? | ?
O=C1NC[C@H](CCCCN2C[C@H](Cc3ccc(O)cc3)N(CCc3ccccc3)C(=O)C2=O)N(CCC2CCCCC2)C1=O | 7% | nt | -9 | i | 1% | nt
COc1cccc(CNC(=O)CCc2c(C)c3cc4c(C)coc4cc3oc2=O)c1 | -8% | nt | nt | i | 2% | nt
CCOc1ccccc1CNC(=O)CSc1n[nH]c(-c2ccccc2)n1 | nt | nt | nt | nt | 2% | nt
